What was measured:
Assay in all cases: log2 ratio of Biotin-Ahx-Ub-VS probe labelling (fragment/DMSO); higher = less target engagement (more negative = stronger competition), active = hit call of the paper (q ≤ 0.05, log2 ratio ≤ -1)
Details in all cases: compound concentration: 200 uM; treatment time: 3 h
[1] = target: T1, USP19 (UniProt O94966)
T1 sequence (whole entry): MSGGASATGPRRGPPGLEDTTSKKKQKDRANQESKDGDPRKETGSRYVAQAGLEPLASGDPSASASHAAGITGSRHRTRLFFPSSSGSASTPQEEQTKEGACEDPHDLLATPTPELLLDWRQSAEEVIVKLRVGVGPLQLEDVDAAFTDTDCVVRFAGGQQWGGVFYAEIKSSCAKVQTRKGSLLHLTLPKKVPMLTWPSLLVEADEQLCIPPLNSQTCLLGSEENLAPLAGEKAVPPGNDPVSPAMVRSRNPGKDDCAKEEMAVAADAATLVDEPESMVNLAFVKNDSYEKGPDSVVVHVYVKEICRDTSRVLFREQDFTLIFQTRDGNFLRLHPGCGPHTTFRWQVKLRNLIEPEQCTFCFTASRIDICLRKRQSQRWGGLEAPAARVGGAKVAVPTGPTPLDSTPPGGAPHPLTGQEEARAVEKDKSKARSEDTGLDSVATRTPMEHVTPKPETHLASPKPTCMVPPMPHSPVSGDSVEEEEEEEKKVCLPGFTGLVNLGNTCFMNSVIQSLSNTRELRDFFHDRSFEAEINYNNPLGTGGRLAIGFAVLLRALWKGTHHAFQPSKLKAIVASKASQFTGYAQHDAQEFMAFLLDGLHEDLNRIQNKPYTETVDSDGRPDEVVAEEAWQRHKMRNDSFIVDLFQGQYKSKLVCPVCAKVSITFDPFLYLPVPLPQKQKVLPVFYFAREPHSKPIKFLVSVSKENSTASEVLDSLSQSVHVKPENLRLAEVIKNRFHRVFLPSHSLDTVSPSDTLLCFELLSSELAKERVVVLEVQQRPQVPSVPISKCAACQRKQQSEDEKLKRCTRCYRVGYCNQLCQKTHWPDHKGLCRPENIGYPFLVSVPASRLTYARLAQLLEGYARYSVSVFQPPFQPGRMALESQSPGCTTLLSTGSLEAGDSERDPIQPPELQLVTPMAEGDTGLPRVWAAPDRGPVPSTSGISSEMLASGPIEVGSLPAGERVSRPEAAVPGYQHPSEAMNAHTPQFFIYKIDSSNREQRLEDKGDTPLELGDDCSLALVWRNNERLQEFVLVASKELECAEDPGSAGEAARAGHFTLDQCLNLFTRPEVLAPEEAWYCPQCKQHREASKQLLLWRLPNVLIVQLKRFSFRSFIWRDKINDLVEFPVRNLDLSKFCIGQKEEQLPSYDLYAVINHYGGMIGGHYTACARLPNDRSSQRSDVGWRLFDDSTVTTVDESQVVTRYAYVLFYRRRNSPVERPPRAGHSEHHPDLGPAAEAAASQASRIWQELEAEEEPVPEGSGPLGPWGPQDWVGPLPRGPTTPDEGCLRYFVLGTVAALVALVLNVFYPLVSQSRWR
How it was run: (§1)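 HEK293T lysate (495 µg per sample, in Tris/CHAPS/IGEPAL buffer with protease inhibitors) was treated in triplicate with fragment at 200 µM or with DMSO for 3 h. It was then treated with Biotin-Ahx-Ub-VS (0.5 µM final) for 1 h. Labelled DUBs were NeutrAvidin-enriched, digested with LysC and trypsin, and run by diaPASEF LC-MS/MS. Spectronaut label-free quantities were global-median-normalised. Values are average log2 ratios fragment/DMSO by unpaired t-test, using proteins with ≥2 unique peptides.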

[2] = target: T2, USP22 (UniProt Q9UPT9)
T2 sequence (whole entry): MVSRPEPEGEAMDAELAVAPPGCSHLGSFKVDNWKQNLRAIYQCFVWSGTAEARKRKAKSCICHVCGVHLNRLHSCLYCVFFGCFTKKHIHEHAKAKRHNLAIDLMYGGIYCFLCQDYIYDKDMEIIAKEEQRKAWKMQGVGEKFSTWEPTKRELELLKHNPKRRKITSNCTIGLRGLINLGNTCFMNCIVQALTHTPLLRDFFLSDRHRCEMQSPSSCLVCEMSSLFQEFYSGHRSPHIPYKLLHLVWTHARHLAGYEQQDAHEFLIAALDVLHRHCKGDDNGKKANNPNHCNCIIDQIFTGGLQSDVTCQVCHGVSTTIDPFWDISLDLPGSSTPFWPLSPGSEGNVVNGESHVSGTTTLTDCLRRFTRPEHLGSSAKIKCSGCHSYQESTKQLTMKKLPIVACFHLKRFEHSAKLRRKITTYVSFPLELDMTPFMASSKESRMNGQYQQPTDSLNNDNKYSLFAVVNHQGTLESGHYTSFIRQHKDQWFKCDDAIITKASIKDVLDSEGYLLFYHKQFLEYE
How it was run: as §1

[3] = target: USP24 (UniProt Q9UPU5)
Chain of USP24 (Q9UPU5 whole entry): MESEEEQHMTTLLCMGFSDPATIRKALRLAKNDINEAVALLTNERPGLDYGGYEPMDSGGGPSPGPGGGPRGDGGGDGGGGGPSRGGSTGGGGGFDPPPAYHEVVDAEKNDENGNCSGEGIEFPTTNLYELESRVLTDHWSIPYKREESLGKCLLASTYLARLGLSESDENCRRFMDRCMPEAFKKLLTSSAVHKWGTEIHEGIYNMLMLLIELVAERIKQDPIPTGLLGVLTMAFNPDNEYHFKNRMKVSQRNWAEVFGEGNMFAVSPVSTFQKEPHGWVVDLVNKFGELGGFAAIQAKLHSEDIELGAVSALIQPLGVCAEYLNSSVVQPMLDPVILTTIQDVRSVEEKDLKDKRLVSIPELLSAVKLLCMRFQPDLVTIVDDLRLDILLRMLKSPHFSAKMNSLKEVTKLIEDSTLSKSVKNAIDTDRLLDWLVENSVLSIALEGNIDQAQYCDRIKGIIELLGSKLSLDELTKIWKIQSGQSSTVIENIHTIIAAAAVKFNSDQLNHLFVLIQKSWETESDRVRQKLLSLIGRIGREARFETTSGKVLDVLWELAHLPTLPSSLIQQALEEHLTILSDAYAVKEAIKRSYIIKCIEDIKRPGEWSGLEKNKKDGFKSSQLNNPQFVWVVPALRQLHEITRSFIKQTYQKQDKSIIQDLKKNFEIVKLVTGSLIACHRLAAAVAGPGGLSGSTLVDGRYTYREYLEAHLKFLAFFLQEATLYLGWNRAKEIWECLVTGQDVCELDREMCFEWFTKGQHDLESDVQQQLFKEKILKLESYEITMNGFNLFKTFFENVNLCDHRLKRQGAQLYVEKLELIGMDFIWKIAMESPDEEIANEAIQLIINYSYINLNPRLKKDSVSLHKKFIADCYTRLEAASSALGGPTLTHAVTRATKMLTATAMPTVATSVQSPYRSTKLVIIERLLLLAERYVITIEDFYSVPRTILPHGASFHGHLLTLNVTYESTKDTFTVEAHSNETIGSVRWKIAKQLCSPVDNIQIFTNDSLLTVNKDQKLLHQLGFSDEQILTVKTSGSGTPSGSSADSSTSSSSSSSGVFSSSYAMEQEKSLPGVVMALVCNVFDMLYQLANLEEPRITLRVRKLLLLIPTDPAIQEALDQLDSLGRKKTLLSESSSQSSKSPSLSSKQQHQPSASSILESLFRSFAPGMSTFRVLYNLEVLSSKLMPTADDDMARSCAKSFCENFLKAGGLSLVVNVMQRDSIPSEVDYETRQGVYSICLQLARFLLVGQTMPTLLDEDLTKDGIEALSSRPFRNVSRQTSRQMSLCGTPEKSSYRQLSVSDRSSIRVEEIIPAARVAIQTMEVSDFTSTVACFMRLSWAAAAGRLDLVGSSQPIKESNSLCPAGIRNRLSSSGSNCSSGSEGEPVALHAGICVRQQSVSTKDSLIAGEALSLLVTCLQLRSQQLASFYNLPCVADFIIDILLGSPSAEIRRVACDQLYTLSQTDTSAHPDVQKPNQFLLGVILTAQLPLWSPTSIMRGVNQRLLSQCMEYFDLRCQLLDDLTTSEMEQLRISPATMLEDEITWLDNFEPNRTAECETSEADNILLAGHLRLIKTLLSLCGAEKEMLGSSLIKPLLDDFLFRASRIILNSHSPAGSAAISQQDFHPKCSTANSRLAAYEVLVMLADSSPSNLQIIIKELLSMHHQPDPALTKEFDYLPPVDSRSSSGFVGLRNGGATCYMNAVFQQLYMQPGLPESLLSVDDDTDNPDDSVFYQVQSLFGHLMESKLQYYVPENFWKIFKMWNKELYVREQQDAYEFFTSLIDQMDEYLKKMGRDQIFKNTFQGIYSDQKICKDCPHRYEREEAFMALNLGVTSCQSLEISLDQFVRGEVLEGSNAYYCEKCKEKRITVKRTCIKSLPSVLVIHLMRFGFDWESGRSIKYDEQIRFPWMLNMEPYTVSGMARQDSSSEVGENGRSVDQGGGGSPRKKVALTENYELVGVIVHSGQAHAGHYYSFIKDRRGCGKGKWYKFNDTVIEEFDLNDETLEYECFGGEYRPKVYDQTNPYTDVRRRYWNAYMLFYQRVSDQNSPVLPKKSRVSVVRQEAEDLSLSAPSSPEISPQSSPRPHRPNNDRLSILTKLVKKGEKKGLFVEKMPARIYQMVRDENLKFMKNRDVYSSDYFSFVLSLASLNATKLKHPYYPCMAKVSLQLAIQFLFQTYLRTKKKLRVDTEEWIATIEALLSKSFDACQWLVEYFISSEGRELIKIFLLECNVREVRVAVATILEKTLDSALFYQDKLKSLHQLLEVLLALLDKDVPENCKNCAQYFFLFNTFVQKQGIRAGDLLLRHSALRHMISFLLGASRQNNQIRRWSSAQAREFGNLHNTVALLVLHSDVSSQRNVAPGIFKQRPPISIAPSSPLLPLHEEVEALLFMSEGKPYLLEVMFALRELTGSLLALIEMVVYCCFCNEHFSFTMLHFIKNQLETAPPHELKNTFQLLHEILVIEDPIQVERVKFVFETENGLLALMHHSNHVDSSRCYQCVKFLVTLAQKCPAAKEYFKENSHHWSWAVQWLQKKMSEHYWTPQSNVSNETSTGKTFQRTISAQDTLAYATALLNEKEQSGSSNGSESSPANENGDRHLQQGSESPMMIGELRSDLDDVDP
How it was run: as §1

[4] = target: T3, USP25 (UniProt Q9UHP3)
T3 sequence (whole entry): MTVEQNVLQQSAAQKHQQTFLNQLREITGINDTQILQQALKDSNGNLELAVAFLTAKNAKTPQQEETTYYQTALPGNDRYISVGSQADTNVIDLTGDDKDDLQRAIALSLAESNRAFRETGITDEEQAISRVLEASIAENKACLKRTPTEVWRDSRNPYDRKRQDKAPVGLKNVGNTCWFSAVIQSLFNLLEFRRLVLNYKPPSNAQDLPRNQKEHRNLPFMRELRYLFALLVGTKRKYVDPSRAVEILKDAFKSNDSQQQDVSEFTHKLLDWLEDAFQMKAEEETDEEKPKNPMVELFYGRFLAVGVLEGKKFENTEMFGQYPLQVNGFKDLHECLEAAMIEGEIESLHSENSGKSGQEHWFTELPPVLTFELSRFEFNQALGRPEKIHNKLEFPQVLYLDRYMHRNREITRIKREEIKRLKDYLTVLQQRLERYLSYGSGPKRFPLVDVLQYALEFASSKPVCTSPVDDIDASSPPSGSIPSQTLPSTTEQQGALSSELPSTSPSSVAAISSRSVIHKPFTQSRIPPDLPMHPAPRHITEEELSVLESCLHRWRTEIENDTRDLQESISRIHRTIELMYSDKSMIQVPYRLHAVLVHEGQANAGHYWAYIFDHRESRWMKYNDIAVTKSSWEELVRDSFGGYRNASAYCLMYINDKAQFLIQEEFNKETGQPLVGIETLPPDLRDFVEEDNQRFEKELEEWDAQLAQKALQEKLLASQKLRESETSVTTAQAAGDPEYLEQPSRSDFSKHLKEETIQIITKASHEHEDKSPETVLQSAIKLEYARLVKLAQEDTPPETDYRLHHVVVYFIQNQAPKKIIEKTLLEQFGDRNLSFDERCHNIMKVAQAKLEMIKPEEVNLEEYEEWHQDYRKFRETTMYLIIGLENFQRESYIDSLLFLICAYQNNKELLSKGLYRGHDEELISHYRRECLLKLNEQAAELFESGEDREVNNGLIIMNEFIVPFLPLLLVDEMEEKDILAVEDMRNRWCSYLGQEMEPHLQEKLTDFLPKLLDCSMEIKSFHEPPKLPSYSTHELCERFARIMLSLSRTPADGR
How it was run: as §1

[5] = target: T4, USP28 (UniProt Q96RU2)
T4 sequence (whole entry): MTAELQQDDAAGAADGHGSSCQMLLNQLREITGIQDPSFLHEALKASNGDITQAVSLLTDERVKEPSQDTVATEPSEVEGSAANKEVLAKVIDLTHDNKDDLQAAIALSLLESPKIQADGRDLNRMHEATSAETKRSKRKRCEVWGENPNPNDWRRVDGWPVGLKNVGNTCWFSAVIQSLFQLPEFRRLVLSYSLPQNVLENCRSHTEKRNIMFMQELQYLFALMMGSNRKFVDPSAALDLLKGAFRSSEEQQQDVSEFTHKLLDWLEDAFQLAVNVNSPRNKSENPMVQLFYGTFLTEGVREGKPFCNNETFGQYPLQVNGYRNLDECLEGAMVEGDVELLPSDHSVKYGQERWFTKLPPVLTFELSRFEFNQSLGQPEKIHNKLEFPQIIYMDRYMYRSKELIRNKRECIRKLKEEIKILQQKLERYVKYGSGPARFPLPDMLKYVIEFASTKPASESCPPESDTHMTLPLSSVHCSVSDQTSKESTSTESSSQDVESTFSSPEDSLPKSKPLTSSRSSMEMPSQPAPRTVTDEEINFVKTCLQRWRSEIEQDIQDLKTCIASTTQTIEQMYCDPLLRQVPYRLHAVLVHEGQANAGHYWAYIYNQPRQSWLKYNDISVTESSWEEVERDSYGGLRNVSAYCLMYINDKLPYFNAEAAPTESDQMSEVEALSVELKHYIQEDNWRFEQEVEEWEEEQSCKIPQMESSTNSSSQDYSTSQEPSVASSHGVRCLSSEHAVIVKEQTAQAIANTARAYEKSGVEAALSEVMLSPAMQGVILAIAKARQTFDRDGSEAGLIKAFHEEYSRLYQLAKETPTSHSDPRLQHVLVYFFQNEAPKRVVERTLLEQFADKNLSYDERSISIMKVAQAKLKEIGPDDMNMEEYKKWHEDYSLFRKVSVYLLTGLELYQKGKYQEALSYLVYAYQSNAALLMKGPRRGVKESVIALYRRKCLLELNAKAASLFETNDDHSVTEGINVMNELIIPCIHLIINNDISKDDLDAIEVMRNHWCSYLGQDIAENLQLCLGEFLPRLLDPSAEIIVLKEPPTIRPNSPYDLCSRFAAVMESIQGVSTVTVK
How it was run: as §1

Measured: log2 ratio of Biotin-Ahx-Ub-VS probe labelling

Cc1cc(C2CCCN2C(=O)CCl)nn1C.Cl (stereo not given)
inactive: [1] -0.282 | [2] -0.312 | [3] -0.202 | [4] -0.257 | [5] -0.271

From the supplement of paper PMC11732987, “Enantioselective OTUD7B fragment discovery through chemoproteomics screening and high-throughput optimisation” (Communications Chemistry, 2025)
